Assay results from publication PMC7819943, “Rice protein-binding microarrays: a tool to detect cis-acting elements near promoter regions in rice”.
Over roughly 68,000 sequences, “fluorescence intensity (a.u.)” has its median near 9,100; the highest 2% begin near 16,000. The full list was thinned out, with the highest values kept by preference.

These sequences were tested against OsWRKY34 (Oryza sativa, UniProt Q0JBA9 1-250) (assay: protein-binding microarray (RPBM); PBS, 2% BSA, 51.3 ng/ul salmon testes DNA, 50 uM zinc acetate, 200 nM TF, 25 C, 1 h; high values mean tight binding). Details: protein: recombinant; tags: N-terminal polyhistidine and DsRed monomer fusion (pET32a); label: CyDye5-dUTP incorporated in the synthesized complementary strand; 3' TTTTT single-stranded linker to array surface; dsDNA, one strand shown.
In short: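 In PBS with 2% BSA, salmon testes DNA and 50 µM zinc acetate, 200 nM protein was incubated on a custom Agilent array at 25 °C for 1 h and then washed off. The array had been made double-stranded by primer extension with Cy5-dUTP and blocked with 2% BSA. The proteins were transcription factors fused N-terminally to polyhistidine and DsRed, expressed in E. coli BL21-CodonPlus and purified on Ni–NTA. The binding signal is per-feature fluorescence intensity (arbitrary units) from an Axon 4000B scanner.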

Chain of OsWRKY34 (Q0JBA9 entry or part of it): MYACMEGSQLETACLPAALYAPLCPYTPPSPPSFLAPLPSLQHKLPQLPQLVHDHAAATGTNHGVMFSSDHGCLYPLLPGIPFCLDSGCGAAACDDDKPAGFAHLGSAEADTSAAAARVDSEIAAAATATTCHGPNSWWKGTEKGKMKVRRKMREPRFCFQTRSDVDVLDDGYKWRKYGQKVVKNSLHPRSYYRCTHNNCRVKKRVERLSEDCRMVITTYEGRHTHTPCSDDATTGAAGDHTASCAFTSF

Sequence | binding signal
GCGGCGAAGCAGGGAGGAGGGAGGAGGAGGGGCGGCGGTGCGGAGTCACCTAGTGCAG | 12100 fluorescence intensity (a.u.)
TGTACTTCAAAAATTTACTTTACCGTGTGTTTTATTTTTTCGGAGTCACCTAGTGCAG | 9650 fluorescence intensity (a.u.)
ACCCACCCACCCACCCGGTCTGTCTCCTAACCCCGGTCGCCGGAGTCACCTAGTGCAG | 12600 fluorescence intensity (a.u.)
GTTGCGGGGTGGGTGGTGGCGTTGCGGGAGGAGGAGGGAGCGGAGTCACCTAGTGCAG | 23100 fluorescence intensity (a.u.)
GAACAACAACATGCCGCACGTGCGTATATATATATATATCCGGAGTCACCTAGTGCAG | 10800 fluorescence intensity (a.u.)
GGGAAGGGGAGGGGTGGGCGGAAGGGGACGCCGGTGGTGGCGGAGTCACCTAGTGCAG | 17900 fluorescence intensity (a.u.)
CACCCACCAAGTACTCTTTTTACTTTTACCACAGCGCATACGGAGTCACCTAGTGCAG | 9050 fluorescence intensity (a.u.)
TTTTTACAACCCTGCGATTCAGATAGACCTTACCATTTTTCGGAGTCACCTAGTGCAG | 8940 fluorescence intensity (a.u.)
TCACTCATGCAGAGTCACAGCTTGTATAGTTGTAATGCATCGGAGTCACCTAGTGCAG | 9000 fluorescence intensity (a.u.)
AGGGAATTTCCCGTTCTTGCGCTCCTGGATTTCTTGCCCACGGAGTCACCTAGTGCAG | 9560 fluorescence intensity (a.u.)
ACTGTTCGTCTTATTTAAAATTTTTTAAATATTATTTATACGGAGTCACCTAGTGCAG | 12300 fluorescence intensity (a.u.)
AAATGTGGAATGGTTGGCCTGGGTTGGCTTGGGACGAGCTCGGAGTCACCTAGTGCAG | 17000 fluorescence intensity (a.u.)
CAAGGAGGGAGTTGATGGTGGGATTGATCATGGGAGTTATCGGAGTCACCTAGTGCAG | 8560 fluorescence intensity (a.u.)
GATTGAGGGGAATGTTCCATGTTTTGTTGAACTCTTTTCCCGGAGTCACCTAGTGCAG | 9320 fluorescence intensity (a.u.)
TGCTCAACATCCATCTTTCTTTCTTTCTTTTTCTCTTTTTCGGAGTCACCTAGTGCAG | 11300 fluorescence intensity (a.u.)
ACTTTTTAAAACATATTTGACCGTTCTTCTTATTAAAAAACGGAGTCACCTAGTGCAG | 8850 fluorescence intensity (a.u.)
AAGCGGTACCATGGGCGGGAGGGTATTTCTGTCCTTTTGTCGGAGTCACCTAGTGCAG | 17600 fluorescence intensity (a.u.)
CTTTTTTAAACATGTTTGACCGTTCGTCTTATTTAAAAAACGGAGTCACCTAGTGCAG | 9350 fluorescence intensity (a.u.)
GGTGGTTTGAATTTGGTGTGGCGTTTTTCTTGGGCAGGGGCGGAGTCACCTAGTGCAG | 21500 fluorescence intensity (a.u.)
GGTCTCAGGTTGTCACTTTTCTATCCAGATTTATCGTAGTCGGAGTCACCTAGTGCAG | 8110 fluorescence intensity (a.u.)
AGACCAAGCCATATCACCTTATGTAATTTCTTTATGTGCTCGGAGTCACCTAGTGCAG | 9010 fluorescence intensity (a.u.)

Sequence | binding signal
CGTTCGCATCCACCACCAGTGCTCCGCCTGCCAGATCCATCGGAGTCACCTAGTGCAG | 9140 fluorescence intensity (a.u.)
TGGCTTATCTCGTTTTGTATATCATCTTCTTAATCTTTTTCGGAGTCACCTAGTGCAG | 10500 fluorescence intensity (a.u.)
CCCGCTTCTTCCCCGCTGCTTGAATCAGTCGTATCCTCACCGGAGTCACCTAGTGCAG | 11400 fluorescence intensity (a.u.)
ACCATTGATTTTTCAGTACGTGTTTGACCATTCGTCTTATCGGAGTCACCTAGTGCAG | 13300 fluorescence intensity (a.u.)
CTTATTTAGTTGGGGAAAATTTTTGGGTTTGTTTGTCACACGGAGTCACCTAGTGCAG | 11600 fluorescence intensity (a.u.)
AACAGTTGACGCAGGTGGCAGAGTTGCTAGTTCTTGCCCTCGGAGTCACCTAGTGCAG | 61500 fluorescence intensity (a.u.)
CTCTCGGTCGTCGGCCTCGTCCTCCGGGCCGGCATTCATCCGGAGTCACCTAGTGCAG | 8560 fluorescence intensity (a.u.)
AATCCCCGCACGCGTCTTTACTTCGCCTTCGTCTTTCCTCCGGAGTCACCTAGTGCAG | 9340 fluorescence intensity (a.u.)
CTGAAAATTTTGTGCGCTCACACCATGTGCTACATTTGTCCGGAGTCACCTAGTGCAG | 10700 fluorescence intensity (a.u.)
TGGTTGAATTCTGGTTCGGGTATCCTCAATTTCGGGGTTTCGGAGTCACCTAGTGCAG | 17700 fluorescence intensity (a.u.)
GTCACCCTTCACCACGGCCATCTTCTCCTCGCTCGCCGTCCGGAGTCACCTAGTGCAG | 11200 fluorescence intensity (a.u.)
GTCCCATCGTCTCTATTCGGGTCACCTTTGCACAACATGACGGAGTCACCTAGTGCAG | 10500 fluorescence intensity (a.u.)
CTCGCCTCTAGGGTTCCGCCGTTTTCCGCGGCGCGCCACCCGGAGTCACCTAGTGCAG | 9410 fluorescence intensity (a.u.)
CTCCATCGCTTCGCTCTTCGCCGGATCTAGCACCGACGGTCGGAGTCACCTAGTGCAG | 9000 fluorescence intensity (a.u.)
GCGGTGGAGGCGGTGGCGGTGGTGGCGGTGGTGGAGGATGCGGAGTCACCTAGTGCAG | 21200 fluorescence intensity (a.u.)
TGTTTATCTATTTTGTGTTGGTATTATTATTTCTTGTATACGGAGTCACCTAGTGCAG | 8850 fluorescence intensity (a.u.)
AAACTGTTCTCCTCCACTTGCCTATCTTATCCTCTCTTATCGGAGTCACCTAGTGCAG | 8930 fluorescence intensity (a.u.)
TGTGTACTATTTTTTCTACCGTTGGATACAAATATGAGGGCGGAGTCACCTAGTGCAG | 8510 fluorescence intensity (a.u.)
CCCGTGCTCTTTGTAGATTTACTACCTTTGGACTTGACCTCGGAGTCACCTAGTGCAG | 11200 fluorescence intensity (a.u.)
TGTTGACTTTTTTTATTAACGTTTAGCATTTATCTTATTTCGGAGTCACCTAGTGCAG | 18000 fluorescence intensity (a.u.)
TTTGATCTTGTGGTGGTTTGGGTGATCGGTGGCGATGGGGCGGAGTCACCTAGTGCAG | 11000 fluorescence intensity (a.u.)
